In paper PMC7862700, “An all-to-all approach to the identification of sequence-specific readers for epigenetic DNA modifications on cytosine” one finds binding signal data, which are given here for one sequence.

Test in all cases: DAPPL (digital affinity profiling via proximity ligation, sequencing); 10 mM Tris-HCl pH 7.5, 50 mM NaCl, 1 mM DTT, 4% glycerol, room temperature, 30 min; GST-TFs on glutathione beads, 16-mer random dsDNA library, 0.1% formaldehyde crosslink after washing; high values mean tight binding
The target of one assay is T1, FEV (Homo sapiens, UniProt Q99581 1-238).
T1 sequence: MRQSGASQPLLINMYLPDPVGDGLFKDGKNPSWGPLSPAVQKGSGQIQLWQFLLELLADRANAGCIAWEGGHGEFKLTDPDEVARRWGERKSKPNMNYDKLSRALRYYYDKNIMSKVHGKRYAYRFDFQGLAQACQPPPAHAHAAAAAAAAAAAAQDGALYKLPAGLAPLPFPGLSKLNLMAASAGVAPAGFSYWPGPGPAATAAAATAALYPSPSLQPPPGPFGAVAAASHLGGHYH
The note with it: protein: recombinant; tags: N-terminal GST; dsDNA, one strand shown. A digest of the protocol:
(§1)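 Human transcription factors were made in yeast as GST fusions, captured on glutathione beads and barcoded with DNA. With a tag-only sample included, the pool was incubated with 200 nmole of a random double-stranded 16-mer DNA library in Tris/NaCl/DTT/glycerol buffer at room temperature for 30 min, then crosslinked with 0.1% formaldehyde after washing, ligated by proximity, amplified and sequenced. For binding signal, each hexamer's read frequency for a factor is divided by its frequency for the tag-only sample.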

Another assay deals with ETV5 (Homo sapiens, UniProt P41161 1-510). Conditions: protein: recombinant; tags: N-terminal GST; dsDNA, one strand shown. The method, boiled down:
as §1

Another assay concerns the target HSF1 (Homo sapiens, UniProt Q00613 1-529). The note with it: protein: recombinant; tags: N-terminal GST; chain copies: 3; dsDNA, one strand shown. The method, boiled down:
as §1

For a further assay, the target named is T2, SPIC (Homo sapiens, UniProt Q8N5J4 1-248).
T2 sequence: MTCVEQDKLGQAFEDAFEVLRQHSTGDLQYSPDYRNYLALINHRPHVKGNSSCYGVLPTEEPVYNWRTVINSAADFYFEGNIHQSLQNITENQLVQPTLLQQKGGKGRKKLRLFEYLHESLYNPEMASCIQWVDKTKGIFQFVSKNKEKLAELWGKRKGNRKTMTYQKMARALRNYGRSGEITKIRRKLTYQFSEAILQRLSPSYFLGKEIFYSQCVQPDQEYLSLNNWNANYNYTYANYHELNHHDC
The note with it: protein: recombinant; tags: N-terminal GST; dsDNA, one strand shown. The method, boiled down: as §1

The target of a further assay is ELF4 (Homo sapiens, UniProt Q99607 1-663). The note with it: protein: recombinant; tags: N-terminal GST; dsDNA, one strand shown. A digest of the protocol:
as §1

The target in a further assay is T3, ELK4 (Homo sapiens, UniProt P28324-2 1-405).
T3 sequence: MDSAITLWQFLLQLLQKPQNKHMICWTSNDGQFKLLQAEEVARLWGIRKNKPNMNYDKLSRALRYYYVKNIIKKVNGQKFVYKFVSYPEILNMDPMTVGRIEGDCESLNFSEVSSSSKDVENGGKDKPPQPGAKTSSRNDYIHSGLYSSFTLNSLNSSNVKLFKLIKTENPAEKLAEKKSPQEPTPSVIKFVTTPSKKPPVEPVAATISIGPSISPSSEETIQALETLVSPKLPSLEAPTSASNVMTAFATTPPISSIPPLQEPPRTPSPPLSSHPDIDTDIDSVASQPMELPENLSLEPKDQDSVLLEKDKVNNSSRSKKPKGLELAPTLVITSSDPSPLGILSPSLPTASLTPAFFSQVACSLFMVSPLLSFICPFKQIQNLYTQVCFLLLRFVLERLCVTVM
The note with it: protein: recombinant; tags: N-terminal GST; dsDNA, one strand shown. The method, boiled down:
as §1

The next assay concerns the target T4, ETV2 (Homo sapiens, UniProt O00321 1-342).
T4 sequence: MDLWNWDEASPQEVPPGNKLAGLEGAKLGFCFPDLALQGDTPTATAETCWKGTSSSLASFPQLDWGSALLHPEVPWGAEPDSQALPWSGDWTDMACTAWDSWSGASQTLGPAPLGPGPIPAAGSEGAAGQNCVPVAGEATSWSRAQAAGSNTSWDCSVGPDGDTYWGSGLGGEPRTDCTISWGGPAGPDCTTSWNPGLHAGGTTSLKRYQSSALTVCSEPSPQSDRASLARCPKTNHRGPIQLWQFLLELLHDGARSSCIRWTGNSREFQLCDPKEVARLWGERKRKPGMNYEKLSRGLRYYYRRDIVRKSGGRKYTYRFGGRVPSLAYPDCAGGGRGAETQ
The note with it: protein: recombinant; tags: N-terminal GST; dsDNA, one strand shown. A digest of the protocol:
as §1

The target in another assay is T5, ELF3 (Homo sapiens, UniProt P78545 1-371).
T5 sequence: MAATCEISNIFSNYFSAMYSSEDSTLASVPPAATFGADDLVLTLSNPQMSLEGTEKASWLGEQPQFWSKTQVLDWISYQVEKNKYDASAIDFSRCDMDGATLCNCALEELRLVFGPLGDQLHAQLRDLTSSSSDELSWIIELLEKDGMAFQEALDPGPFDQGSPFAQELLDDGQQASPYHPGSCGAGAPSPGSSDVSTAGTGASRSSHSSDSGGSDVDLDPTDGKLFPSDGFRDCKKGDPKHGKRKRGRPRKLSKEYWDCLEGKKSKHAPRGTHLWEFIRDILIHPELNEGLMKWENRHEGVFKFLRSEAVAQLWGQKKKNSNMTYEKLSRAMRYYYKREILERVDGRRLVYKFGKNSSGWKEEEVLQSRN
The note with it: protein: recombinant; tags: N-terminal GST; dsDNA, one strand shown. The method, boiled down: as §1

The next assay deals with CRX (Homo sapiens, UniProt O43186 1-299). The note with it: protein: recombinant; tags: N-terminal GST; dsDNA, one strand shown. The method, boiled down: as §1
The next assay addresses ETV1 (Homo sapiens, UniProt P50549 1-477). Conditions: protein: recombinant; tags: N-terminal GST; dsDNA, one strand shown. The method, boiled down:
as §1

A further assay concerns the target T6, ERF (Homo sapiens, UniProt P50548 1-548).
T6 sequence: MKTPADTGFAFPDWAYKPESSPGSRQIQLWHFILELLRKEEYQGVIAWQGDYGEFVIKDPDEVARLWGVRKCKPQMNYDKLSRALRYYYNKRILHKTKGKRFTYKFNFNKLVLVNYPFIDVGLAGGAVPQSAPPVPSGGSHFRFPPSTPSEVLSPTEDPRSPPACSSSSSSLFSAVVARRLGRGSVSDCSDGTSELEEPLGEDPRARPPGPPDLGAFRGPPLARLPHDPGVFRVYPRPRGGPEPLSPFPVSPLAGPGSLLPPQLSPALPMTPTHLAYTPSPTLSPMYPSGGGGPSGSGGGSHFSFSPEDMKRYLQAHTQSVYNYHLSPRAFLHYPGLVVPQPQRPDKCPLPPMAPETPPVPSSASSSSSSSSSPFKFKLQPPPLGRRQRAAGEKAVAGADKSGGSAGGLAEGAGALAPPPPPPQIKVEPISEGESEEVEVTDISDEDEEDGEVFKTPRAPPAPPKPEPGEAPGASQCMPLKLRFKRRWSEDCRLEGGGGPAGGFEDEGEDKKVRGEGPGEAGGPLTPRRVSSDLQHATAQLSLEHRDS
Conditions: protein: recombinant; tags: N-terminal GST; dsDNA, one strand shown. The method, boiled down: as §1

The next assay addresses T7, ETV3L (Homo sapiens, UniProt Q6ZN32 1-361).
T7 sequence: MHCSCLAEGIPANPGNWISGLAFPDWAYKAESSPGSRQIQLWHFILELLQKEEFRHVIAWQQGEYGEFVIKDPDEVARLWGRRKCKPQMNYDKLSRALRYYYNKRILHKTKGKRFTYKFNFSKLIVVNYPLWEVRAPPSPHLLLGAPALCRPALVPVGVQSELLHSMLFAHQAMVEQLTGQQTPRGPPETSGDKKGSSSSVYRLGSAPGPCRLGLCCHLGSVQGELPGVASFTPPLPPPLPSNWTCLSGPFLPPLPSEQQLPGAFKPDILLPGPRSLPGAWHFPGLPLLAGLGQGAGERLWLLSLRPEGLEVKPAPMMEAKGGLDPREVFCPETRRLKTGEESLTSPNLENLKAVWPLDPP
Conditions: protein: recombinant; tags: N-terminal GST; dsDNA, one strand shown. A digest of the protocol: as §1

Another assay deals with T8, ETS2 (Homo sapiens, UniProt P15036 1-469).
T8 sequence: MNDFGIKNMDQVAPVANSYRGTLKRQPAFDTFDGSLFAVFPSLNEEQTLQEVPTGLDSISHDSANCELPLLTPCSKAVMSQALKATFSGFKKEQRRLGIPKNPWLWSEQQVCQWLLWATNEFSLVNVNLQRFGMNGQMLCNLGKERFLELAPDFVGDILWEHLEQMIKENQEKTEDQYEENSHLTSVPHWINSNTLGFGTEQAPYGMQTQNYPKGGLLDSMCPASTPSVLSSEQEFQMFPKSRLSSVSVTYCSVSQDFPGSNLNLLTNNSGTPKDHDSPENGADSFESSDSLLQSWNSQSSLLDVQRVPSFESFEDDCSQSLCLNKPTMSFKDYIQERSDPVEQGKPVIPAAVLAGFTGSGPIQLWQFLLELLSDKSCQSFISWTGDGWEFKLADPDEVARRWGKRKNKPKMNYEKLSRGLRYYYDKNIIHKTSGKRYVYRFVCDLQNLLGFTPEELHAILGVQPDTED
Conditions: protein: recombinant; tags: N-terminal GST; dsDNA, one strand shown. The method, boiled down:
as §1

In a further assay the target is T9, SPDEF (Homo sapiens, UniProt O95238 1-335).
T9 sequence: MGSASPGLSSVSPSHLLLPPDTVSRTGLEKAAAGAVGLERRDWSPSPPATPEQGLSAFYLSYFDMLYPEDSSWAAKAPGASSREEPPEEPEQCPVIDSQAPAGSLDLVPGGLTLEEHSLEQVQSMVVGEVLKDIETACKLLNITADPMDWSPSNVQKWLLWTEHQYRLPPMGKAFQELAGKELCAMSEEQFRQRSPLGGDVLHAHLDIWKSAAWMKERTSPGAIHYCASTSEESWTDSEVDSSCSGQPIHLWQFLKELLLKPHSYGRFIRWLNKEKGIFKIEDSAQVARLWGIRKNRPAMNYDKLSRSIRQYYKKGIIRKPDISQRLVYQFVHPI
Conditions: protein: recombinant; tags: N-terminal GST; dsDNA, one strand shown. A digest of the protocol:
as §1

The target of another assay is T10, ETV7 (Homo sapiens, UniProt Q9Y603 1-341).
T10 sequence: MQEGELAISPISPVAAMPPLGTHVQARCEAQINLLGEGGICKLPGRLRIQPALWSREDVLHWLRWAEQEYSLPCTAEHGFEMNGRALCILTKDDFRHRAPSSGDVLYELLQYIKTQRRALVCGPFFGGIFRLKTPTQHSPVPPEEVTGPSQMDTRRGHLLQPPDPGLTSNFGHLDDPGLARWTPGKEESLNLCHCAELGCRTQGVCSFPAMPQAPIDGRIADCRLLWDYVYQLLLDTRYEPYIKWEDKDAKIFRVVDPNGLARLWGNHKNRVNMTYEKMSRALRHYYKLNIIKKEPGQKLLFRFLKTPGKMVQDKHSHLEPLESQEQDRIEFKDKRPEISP
The note with it: protein: recombinant; tags: N-terminal GST; dsDNA, one strand shown. A digest of the protocol:
as §1

The target of another assay is T11, ELF5 (Homo sapiens, UniProt Q9UKW6-2 1-255).
T11 sequence: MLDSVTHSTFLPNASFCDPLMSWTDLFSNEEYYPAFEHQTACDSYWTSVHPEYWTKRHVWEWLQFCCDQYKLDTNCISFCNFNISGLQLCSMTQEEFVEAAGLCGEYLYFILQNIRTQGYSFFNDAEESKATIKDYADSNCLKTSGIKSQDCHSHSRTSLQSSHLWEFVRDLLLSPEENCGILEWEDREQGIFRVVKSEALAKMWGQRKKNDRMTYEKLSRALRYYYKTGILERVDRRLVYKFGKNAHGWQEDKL
The note with it: protein: recombinant; tags: N-terminal GST; dsDNA, one strand shown. A digest of the protocol: as §1

The target in the next assay is T12, ETV3 (Homo sapiens, UniProt P41162-2 1-143).
T12 sequence: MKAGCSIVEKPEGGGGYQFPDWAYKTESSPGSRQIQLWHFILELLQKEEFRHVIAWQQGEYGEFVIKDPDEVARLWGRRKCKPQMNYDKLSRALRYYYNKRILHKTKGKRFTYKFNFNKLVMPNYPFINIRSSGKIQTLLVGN
Conditions: protein: recombinant; tags: N-terminal GST; dsDNA, one strand shown. A digest of the protocol:
as §1

The target of the next assay is ETV6 (Homo sapiens, UniProt P41212 1-452). The note with it: protein: recombinant; tags: N-terminal GST; dsDNA, one strand shown. A digest of the protocol: as §1
Sequence of ETV6 (P41212 whole entry): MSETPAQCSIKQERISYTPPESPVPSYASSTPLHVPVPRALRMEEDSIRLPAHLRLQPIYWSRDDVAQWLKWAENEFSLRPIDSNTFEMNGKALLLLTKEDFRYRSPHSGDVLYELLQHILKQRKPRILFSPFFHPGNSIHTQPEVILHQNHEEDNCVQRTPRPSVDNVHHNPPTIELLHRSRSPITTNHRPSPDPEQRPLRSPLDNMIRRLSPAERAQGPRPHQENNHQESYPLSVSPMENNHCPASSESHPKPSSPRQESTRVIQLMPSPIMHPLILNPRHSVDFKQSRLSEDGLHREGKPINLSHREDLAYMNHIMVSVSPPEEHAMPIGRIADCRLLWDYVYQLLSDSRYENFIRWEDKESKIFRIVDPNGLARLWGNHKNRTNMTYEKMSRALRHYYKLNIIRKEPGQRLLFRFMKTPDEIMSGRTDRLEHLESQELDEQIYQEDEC

Sequence of CRX (O43186 whole entry): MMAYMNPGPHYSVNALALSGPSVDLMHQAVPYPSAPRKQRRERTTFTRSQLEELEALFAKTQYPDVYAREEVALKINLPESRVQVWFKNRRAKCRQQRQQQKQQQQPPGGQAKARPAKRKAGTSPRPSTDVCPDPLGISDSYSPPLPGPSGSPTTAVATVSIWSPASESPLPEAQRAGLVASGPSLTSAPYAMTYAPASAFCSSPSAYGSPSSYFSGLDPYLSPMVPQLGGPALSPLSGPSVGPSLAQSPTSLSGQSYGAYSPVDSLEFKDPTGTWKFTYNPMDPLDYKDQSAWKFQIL
Sequence of ELF4 (Q99607 whole entry): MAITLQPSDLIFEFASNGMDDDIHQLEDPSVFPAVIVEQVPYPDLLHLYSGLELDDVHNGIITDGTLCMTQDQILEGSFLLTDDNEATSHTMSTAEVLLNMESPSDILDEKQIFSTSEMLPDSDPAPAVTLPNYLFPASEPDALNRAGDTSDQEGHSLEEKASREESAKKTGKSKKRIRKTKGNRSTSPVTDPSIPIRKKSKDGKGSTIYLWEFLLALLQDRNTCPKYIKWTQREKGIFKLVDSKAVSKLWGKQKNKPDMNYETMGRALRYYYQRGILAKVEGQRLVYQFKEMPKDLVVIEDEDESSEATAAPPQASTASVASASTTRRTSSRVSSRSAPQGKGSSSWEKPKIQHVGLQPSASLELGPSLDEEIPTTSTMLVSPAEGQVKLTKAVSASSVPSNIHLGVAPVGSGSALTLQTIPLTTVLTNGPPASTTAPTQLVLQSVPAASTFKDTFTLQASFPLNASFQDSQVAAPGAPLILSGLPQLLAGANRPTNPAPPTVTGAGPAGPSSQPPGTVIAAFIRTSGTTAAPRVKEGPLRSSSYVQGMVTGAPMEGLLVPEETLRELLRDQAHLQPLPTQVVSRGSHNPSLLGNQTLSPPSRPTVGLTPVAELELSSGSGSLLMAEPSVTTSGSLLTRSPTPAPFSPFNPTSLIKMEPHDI
Sequence of HSF1 (Q00613 whole entry): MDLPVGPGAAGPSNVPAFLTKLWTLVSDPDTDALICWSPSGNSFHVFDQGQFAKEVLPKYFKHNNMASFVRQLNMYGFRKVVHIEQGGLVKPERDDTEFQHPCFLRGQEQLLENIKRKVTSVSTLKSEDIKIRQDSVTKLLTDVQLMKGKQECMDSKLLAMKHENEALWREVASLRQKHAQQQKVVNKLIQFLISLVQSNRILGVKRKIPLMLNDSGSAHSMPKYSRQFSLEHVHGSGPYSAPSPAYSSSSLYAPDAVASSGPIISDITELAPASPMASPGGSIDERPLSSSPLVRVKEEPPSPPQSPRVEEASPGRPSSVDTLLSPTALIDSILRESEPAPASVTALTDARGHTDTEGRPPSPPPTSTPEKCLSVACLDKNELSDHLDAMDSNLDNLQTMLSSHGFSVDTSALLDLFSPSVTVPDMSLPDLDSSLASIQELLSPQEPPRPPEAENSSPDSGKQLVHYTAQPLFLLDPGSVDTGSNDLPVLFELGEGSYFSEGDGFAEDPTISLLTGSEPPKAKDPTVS
Sequence of ETV5 (P41161 whole entry): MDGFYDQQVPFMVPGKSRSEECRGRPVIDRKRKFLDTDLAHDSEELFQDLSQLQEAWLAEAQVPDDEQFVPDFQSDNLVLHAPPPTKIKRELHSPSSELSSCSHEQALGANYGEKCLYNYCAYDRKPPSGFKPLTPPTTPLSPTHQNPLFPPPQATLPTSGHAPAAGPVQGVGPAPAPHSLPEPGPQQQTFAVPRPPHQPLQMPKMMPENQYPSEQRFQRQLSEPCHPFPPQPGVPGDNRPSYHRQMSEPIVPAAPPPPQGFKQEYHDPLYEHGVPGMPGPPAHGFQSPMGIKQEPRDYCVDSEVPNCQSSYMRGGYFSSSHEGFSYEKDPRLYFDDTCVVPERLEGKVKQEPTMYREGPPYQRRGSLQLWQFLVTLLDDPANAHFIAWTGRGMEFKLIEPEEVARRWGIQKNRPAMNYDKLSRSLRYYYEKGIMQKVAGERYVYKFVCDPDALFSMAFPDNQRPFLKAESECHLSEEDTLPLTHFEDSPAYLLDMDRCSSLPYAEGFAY
Sequence of ETV1 (P50549 whole entry): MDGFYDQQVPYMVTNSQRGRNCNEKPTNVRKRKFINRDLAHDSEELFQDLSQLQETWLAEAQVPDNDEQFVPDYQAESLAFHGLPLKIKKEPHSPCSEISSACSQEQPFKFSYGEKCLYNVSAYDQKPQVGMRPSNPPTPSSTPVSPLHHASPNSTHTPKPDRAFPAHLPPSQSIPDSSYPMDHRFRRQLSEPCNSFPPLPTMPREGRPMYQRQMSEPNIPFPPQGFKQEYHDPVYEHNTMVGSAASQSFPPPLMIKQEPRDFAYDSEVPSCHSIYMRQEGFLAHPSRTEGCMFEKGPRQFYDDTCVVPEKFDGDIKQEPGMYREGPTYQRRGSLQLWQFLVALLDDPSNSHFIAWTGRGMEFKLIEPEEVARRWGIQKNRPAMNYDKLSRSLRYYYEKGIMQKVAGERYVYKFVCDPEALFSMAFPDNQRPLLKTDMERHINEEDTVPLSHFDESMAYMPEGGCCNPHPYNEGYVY

For the sequence AATCTA, the binding signal was 1.15 fold enrichment (6-mer frequency, TF over GST control) with FEV; 1.12 fold enrichment (6-mer frequency, TF over GST control) with ETV5; 1.87 fold enrichment (6-mer frequency, TF over GST control) with HSF1; 1.1 fold enrichment (6-mer frequency, TF over GST control) in the assay with SPIC; 1.14 fold enrichment (6-mer frequency, TF over GST control) with ELF4; 1.07 fold enrichment (6-mer frequency, TF over GST control) with ELK4. In addition, the binding signal is 1.09 fold enrichment (6-mer frequency, TF over GST control) with ETV2; 1.04 fold enrichment (6-mer frequency, TF over GST control) with ELF3; 1.92 fold enrichment (6-mer frequency, TF over GST control) with CRX; 1.21 fold enrichment (6-mer frequency, TF over GST control) in the assay with ETV1; 1.25 fold enrichment (6-mer frequency, TF over GST control) in the assay with ERF; 1.08 fold enrichment (6-mer frequency, TF over GST control) with ETV3L. For the same sequence, the binding signal in the assay with ETS2 is 1.16 fold enrichment (6-mer frequency, TF over GST control); with SPDEF it was 1.02 fold enrichment (6-mer frequency, TF over GST control); in the assay with ETV7 it was 1.13 fold enrichment (6-mer frequency, TF over GST control); in the assay with ELF5, 1.1 fold enrichment (6-mer frequency, TF over GST control); in the assay with ETV3, 1.05 fold enrichment (6-mer frequency, TF over GST control); in the assay with ETV6, 1.09 fold enrichment (6-mer frequency, TF over GST control).
